Reference: PubChem BioAssay (Tox21)
Unmarked numbers belong to inactive results. Records with an inconclusive call do not appear. Calls of active or inactive are those of the source. Calls follow the shape of the dose curve; as a rule, active = well fitted curve in the direction sought with a large enough effect in the repeat runs; inconclusive = weak or mixed curves; inactive = no such curve, though single readings can be large; an effect the other way counts as inactive or inconclusive.

Test system: not listed separately
Test: Caspase-3/7 induction in CHO-K1 cells by small molecules, qHTS assay (AID 1346980); also: nearly all actives have a fitted effect of over 15% in size
Conditions: CHO-K1 caspase-3/7 induction, Caspase-Glo luminescence, 17 h; series mostly up to 92.4 µM; caspase-3/7 activation: at the top concentration
In short: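 Wild-type cells were seeded at 1,500 per well and settled 5 hr at 37 C, 5% CO2, then exposed to DMSO-dissolved compounds for 17 hr. Caspase-Glo 3/7 reagent was added, and luminescence was read after 30min at room temperature.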
% is scaled to controls: 0 for no effect and ±100 for the full control effect.

Going from `CCCCCCCCSCC` to `C=CCCCCCCCCCCCC`, the “caspase-3/7 activation” value falls from -1.05% to -1.12%.

First: CCCCCCCCC1CCC(=O)O1 (stereo unspecified)
Second: BrCCCCCBr
The “caspase-3/7 activation” value of the first is lower: -2.89% for the first, 0.0748% for the second.

First: N#Cc1ccc(C(=O)O)cc1
Second: O=C(O)Cc1ccc(Cl)cc1Cl
The “caspase-3/7 activation” value of the first is higher: 0.634% for the first, 0.344% for the second.

First: CCNC(=O)C1CC(C)CCC1C(C)C (stereo unspecified)
Second: CCC(C)NC(N)=O (stereo unspecified)
The “caspase-3/7 activation” value of the first is lower: -0.19% for the first, 2.23% for the second.

Going from `CC(CO)c1ccccc1` (stereo unspecified) to `O=C(O)C(=O)Cc1ccccc1`, the “caspase-3/7 activation” value rises from -0.717% to 1.39%.

First: Cc1cc(Cl)c(C)cc1Cl
Second: O=C(O)c1cc(Cl)cc([N+](=O)[O-])c1Cl
The “caspase-3/7 activation” value of the first is lower: -1.38% for the first, -0.487% for the second.

Compared with `CC(C)(C)c1n[nH]c(=S)n(N)c1=O`, `COc1ccc(Br)c(C)c1` is higher in “caspase-3/7 activation” value: -0.672% for the first, 2.33% for the second.

Going from `Nc1cccc(O)c1` to `CC1COc2ccccc2N1` (stereo unspecified), the “caspase-3/7 activation” value falls from 1.13% to 0.187%.

Compared with `C#CC(C)N(C)C(=O)Nc1ccc(Cl)cc1` (stereo unspecified), `CCCCOC(=O)c1ccccc1` is higher in “caspase-3/7 activation” value: -1.35% for the first, 0.274% for the second.

Going from `CCC(CC)CO` to `C=C(C)C(=O)OCCN(CC)CC`, the “caspase-3/7 activation” value rises from -0.577% to 1.13%.

First: C[C@@H](Oc1ccc(CNC(=O)c2cccnc2Oc2ccc3c(c2)OCO3)c(F)c1)C(=O)O
Second: C=C(C)C(=O)OCCOP(=O)(O)OCCOC(=O)C(=C)C
The “caspase-3/7 activation” value of the first is higher: 0.31% for the first, -0.442% for the second.

First: CC(C)CC(=O)O
Second: C=C(C)C1CCC(C)(O)CC1 (stereo unspecified)
The “caspase-3/7 activation” value of the first is lower: -0.673% for the first, 0.0471% for the second.

In the case of `NCCN1CCOCC1`, the “caspase-3/7 activation” value is reported as 0.177%.

First: Cc1cc(NC(=O)C2=C(O)c3ccccc3S(=O)(=O)N2C)no1
Second: CCN(CC)CC(=O)Nc1c(C)cccc1C
The “caspase-3/7 activation” value of the first is lower: 0.245% [at 42.5 µM] for the first, 1.48% [at 42.5 µM] for the second.

Going from `Nc1nnc(-c2cccc(Cl)c2Cl)c(N)n1` to `Cc1[nH]cnc1-c1ccc(Cl)cc1`, the “caspase-3/7 activation” value falls from 3.23% [at 42.5 µM] to -1.45% [at 42.5 µM].

Compared with `COC(=O)CCc1ccc(OCC(O)CNC(C)C)cc1` (stereo unspecified), `CC(C)NCC(O)COc1cccc2[nH]ccc12` (stereo unspecified) is higher in “caspase-3/7 activation” value: -1.03% [at 42.5 µM] for the first, -0.613% [at 42.5 µM] for the second.

Going from `COc1cc2c(cc1OC)C(=O)CC2` to `NS(=O)(=O)c1cc2c(cc1Cl)CN(C1CCCCC1)C2=O`, the “caspase-3/7 activation” value falls from 0.0307% [at 42.5 µM] to -1.07% [at 42.5 µM].

In the case of `COC(=O)[C@@H]1[C@H]2C[C@H]3c4[nH]c5ccccc5c4CCN3C[C@@H]2CC[C@@H]1O`, the “caspase-3/7 activation” value is reported as 0.422% [at 42.5 µM].

In the case of `COC(=O)C1CC(=O)C(C(=O)OC)CC1=O` (stereo unspecified), the caspase-3/7 activation is reported as 0.641% [at 8.39 µM].

Test system: not listed separately
Test: Caspase-3/7 induction in HepG2 cells by small molecules, qHTS cell viability counter screen (AID 1346981); also: nearly all actives have a fitted effect of over 30% in size
Conditions: CellTiter-Fluor fluorescence, 17 h; series mostly up to 92.4 µM; activity change, negative = cytotoxicity: at the top concentration
In short: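 Fluorescence read-out of live-cell protease activity (CellTiter-Fluor) after 1 hr with reagent. This was measured in the same wells as the caspase-3/7 luminescence, on HepG2 cells exposed to DMSO-dissolved compounds for 16 hr at 37 C.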

Compared with `CCCCCCCCSCC`, `C=CCCCCCCCCCCCC` is lower in “activity change, negative = cytotoxicity” value: 2.72% for the first, -2.34% for the second.

Going from `CCCCCCCCC1CCC(=O)O1` (stereo unspecified) to `BrCCCCCBr`, the “activity change, negative = cytotoxicity” value falls from 1.64% to -6.73%.

Compared with `N#Cc1ccc(C(=O)O)cc1`, `O=C(O)Cc1ccc(Cl)cc1Cl` is lower in “activity change, negative = cytotoxicity” value: 8.62% for the first, -2.85% for the second.

First: CCNC(=O)C1CC(C)CCC1C(C)C (stereo unspecified)
Second: CCC(C)NC(N)=O (stereo unspecified)
The “activity change, negative = cytotoxicity” value of the first is higher: 0.264% for the first, -0.948% for the second.

Going from `CC(CO)c1ccccc1` (stereo unspecified) to `O=C(O)C(=O)Cc1ccccc1`, the “activity change, negative = cytotoxicity” value falls from 2.27% to 0.0621%.

First: Cc1cc(Cl)c(C)cc1Cl
Second: O=C(O)c1cc(Cl)cc([N+](=O)[O-])c1Cl
The “activity change, negative = cytotoxicity” value of the first is lower: 4.47% for the first, 8.06% for the second.

First: CC(C)(C)c1n[nH]c(=S)n(N)c1=O
Second: COc1ccc(Br)c(C)c1
The “activity change, negative = cytotoxicity” value of the first is higher: 7.17% for the first, 5.42% for the second.

Going from `Nc1cccc(O)c1` to `CC1COc2ccccc2N1` (stereo unspecified), the “activity change, negative = cytotoxicity” value rises from -4.14% to -0.398%.

Compared with `C#CC(C)N(C)C(=O)Nc1ccc(Cl)cc1` (stereo unspecified), `CCCCOC(=O)c1ccccc1` is higher in “activity change, negative = cytotoxicity” value: -0.696% for the first, 1.39% for the second.

Going from `CCC(CC)CO` to `C=C(C)C(=O)OCCN(CC)CC`, the “activity change, negative = cytotoxicity” value rises from 1.13% to 5.73%.

Compared with `C[C@@H](Oc1ccc(CNC(=O)c2cccnc2Oc2ccc3c(c2)OCO3)c(F)c1)C(=O)O`, `C=C(C)C(=O)OCCOP(=O)(O)OCCOC(=O)C(=C)C` is higher in “activity change, negative = cytotoxicity” value: 4.63% for the first, 7.64% for the second.

Going from `CC(C)CC(=O)O` to `C=C(C)C1CCC(C)(O)CC1` (stereo unspecified), the “activity change, negative = cytotoxicity” value falls from 4.22% to 0.787%.

First: Cc1cc(NC(=O)C2=C(O)c3ccccc3S(=O)(=O)N2C)no1
Second: COC(=O)[C@@H]1[C@H]2C[C@H]3c4[nH]c5ccccc5c4CCN3C[C@@H]2CC[C@@H]1O
The “activity change, negative = cytotoxicity” value of the first is higher: 0.742% [at 42.5 µM] for the first, -0.292% [at 42.5 µM] for the second.

First: COC(=O)CCc1ccc(OCC(O)CNC(C)C)cc1 (stereo unspecified)
Second: Cc1[nH]cnc1-c1ccc(Cl)cc1
The “activity change, negative = cytotoxicity” value of the first is lower: 2.03% [at 42.5 µM] for the first, 2.82% [at 42.5 µM] for the second.

First: COc1cc2c(cc1OC)C(=O)CC2
Second: NS(=O)(=O)c1cc2c(cc1Cl)CN(C1CCCCC1)C2=O
The “activity change, negative = cytotoxicity” value of the first is higher: 2.31% [at 42.5 µM] for the first, -0.143% [at 42.5 µM] for the second.

In the case of `COC(=O)C1CC(=O)C(C(=O)OC)CC1=O` (stereo unspecified), the activity change, negative = cytotoxicity is reported as 9.03% [at 8.39 µM].

Target: Nuclear receptor subfamily 1 group I member 2 (Homo sapiens) (UniProt O75469)
Sequence (O75469 whole entry, looked up): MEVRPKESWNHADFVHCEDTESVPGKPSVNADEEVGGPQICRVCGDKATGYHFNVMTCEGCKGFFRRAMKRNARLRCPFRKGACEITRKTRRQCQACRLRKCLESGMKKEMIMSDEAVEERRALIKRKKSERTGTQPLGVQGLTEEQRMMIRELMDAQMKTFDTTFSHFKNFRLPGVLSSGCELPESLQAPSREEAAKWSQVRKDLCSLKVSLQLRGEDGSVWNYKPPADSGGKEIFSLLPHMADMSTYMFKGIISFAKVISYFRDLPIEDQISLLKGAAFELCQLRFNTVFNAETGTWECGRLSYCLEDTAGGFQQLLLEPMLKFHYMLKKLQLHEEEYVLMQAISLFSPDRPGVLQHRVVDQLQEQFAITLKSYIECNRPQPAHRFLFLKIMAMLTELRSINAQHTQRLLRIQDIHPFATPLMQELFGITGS
Test: Human pregnane X receptor (PXR) small molecule agonists, qHTS assay (AID 1346982); also: nearly all actives have a fitted effect of over 35% in size; also: potency is read from the fitted curve at half-maximal effect
Conditions: PXR-Luc HepG2, CYP3A4 luciferase reporter, 24 h; series mostly up to 92.4 µM; activation: at the top concentration
In short: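 HepG2 PXR-Luc reporter line, 5% charcoal-stripped FBS; 5 hr pre-incubation, compound (DMSO) 24 hr at 37 C/5% CO2; ONE-Glo 30 min RT; luminescence read-out.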

First: CCCCCCCCSCC
Second: C=CCCCCCCCCCCCC
The “activation” value of the first is higher: 13.8% for the first, 6.62% for the second.

Going from `N#Cc1ccc(C(=O)O)cc1` to `O=C(O)C(=O)Cc1ccccc1`, the “activation” value rises from 7.32% to 12.8%.

Going from `CC(CO)c1ccccc1` (stereo unspecified) to `CCCCOC(=O)c1ccccc1`, the “activation” value falls from 2.04% to -13.8%.

Compared with `Cc1cc(Cl)c(C)cc1Cl`, `O=C(O)c1cc(Cl)cc([N+](=O)[O-])c1Cl` is lower in “activation” value: 2.64% for the first, 0.254% for the second.

First: CC(C)(C)c1n[nH]c(=S)n(N)c1=O
Second: COc1ccc(Br)c(C)c1
The “activation” value of the first is higher: 9.77% for the first, 6.9% for the second.

Compared with `Nc1cccc(O)c1`, `CC1COc2ccccc2N1` (stereo unspecified) is higher in “activation” value: 0.65% for the first, 13.3% for the second.

Going from `CCC(CC)CO` to `CCC(C)NC(N)=O` (stereo unspecified), the “activation” value rises from 1.62% to 14.2%.

Compared with `BrCCCCCBr`, `C=C(C)C(=O)OCCN(CC)CC` is lower in “activation” value: -1.54% for the first, -1.74% for the second.

First: C[C@@H](Oc1ccc(CNC(=O)c2cccnc2Oc2ccc3c(c2)OCO3)c(F)c1)C(=O)O
Second: C=C(C)C(=O)OCCOP(=O)(O)OCCOC(=O)C(=C)C
The “activation” value of the first is lower: 0.0064% for the first, 15.1% for the second.

In the case of `C=C(C)C1CCC(C)(O)CC1` (stereo unspecified), the “activation” value is reported as 6.52%.

For `CCCCCCCCC1CCC(=O)O1` (stereo unspecified), the Potency was 30.6 µM (active).
For `C#CC(C)N(C)C(=O)Nc1ccc(Cl)cc1` (stereo unspecified), the Potency was 61.1 µM (active).
For `NS(=O)(=O)c1cc2c(cc1Cl)CN(C1CCCCC1)C2=O`, the Potency was 29.8 µM (active).

Going from `COC(=O)CCc1ccc(OCC(O)CNC(C)C)cc1` (stereo unspecified) to `COc1cc2c(cc1OC)C(=O)CC2`, the “activation” value rises from -3.73% [at 42.5 µM] to 15.1% [at 42.5 µM].

In the case of `COC(=O)C1CC(=O)C(C(=O)OC)CC1=O` (stereo unspecified), the activation is reported as 2.25% [at 8.39 µM].
